The text below walks through data of PubChem BioAssay (NCATS).

Assay [1] concerns Zika virus NS2B-NS3 protease (unlinked complex). The assay can be described thus: Primary screen GU Rhodamine qHTS for Zika virus inhibitors: Unlinked NS2B-NS3 protease assay (AID 1347159). Also: nearly all actives have a fitted effect of over 60% in size. The method in brief:
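Compounds, tested up to 114 microM, were incubated for 15 minutes with 25 nM unlinked NS2B-NS3 protease at pH 8.0. Cleavage of 1.5 microM Rhodamine110 substrate was then followed by fluorescence for 15 minutes.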

For assay [2], the system named is Zika virus NS2B-NS3 protease (linked construct). The assay is described as follows: Primary screen NINDS Rhodamine qHTS for Zika virus inhibitors (AID 1347160). Also: nearly all actives have a fitted effect of over 55% in size. A digest of the protocol:
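Percent inhibition, normalized to uninhibited and enzyme-free controls, is fitted to a 4-parameter Hill equation. Fluorescence change comes from a 15-min cleavage of 1.5 microM bis-peptide Rhodamine110 substrate by 25 nM linked NS2B-NS3 at room temperature.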

Results filed as inconclusive are left out. Unmarked numbers belong to inactive results. Calls of active or inactive are those of the source. Calls follow the shape of the dose curve; as a rule, active = well fitted inhibition curve with a large enough effect; inconclusive = small, poorly fitted or top-dose-only effect; inactive = no such curve, though single readings can be large or run the other way. *1 amine or outer side, *2 acyl side, *3 side chain or, on linkers, in order; H or OH if unused. Where a SMILES comes first, the peptide text is derived from it. [ ]: non-standard residue; d: D form. X4 = CC(C)=CCc1cc(C(O)C(N[*:1])C(=O)[*:2])ccc1O
% is scaled to controls: 0 for no effect and ±100 for the full control effect.

Regarding `C=C1CC[C@H]2[C@@](C)(CCC(O)[C@@]2(C)CO)[C@@H]1CCC1=CCOC1=O` (stereo partly specified), the Potency result in assay [1] and in assay [2] was “inactive” each time.
Regarding `O=C(O)c1cn(C2CC2)c2cc(N3C[C@@H]4C[C@H]3CN4)c(F)cc2c1=O`, the Potency entry in assay [1] and in assay [2] was “inactive” each time.
Take `CS(=O)(=O)N1CCC(NC(=O)c2[nH]ncc2NC(=O)c2c(Cl)cccc2Cl)CC1`: the Potency entry in assay [1] and in assay [2] was “inactive” each time.
Turning to `Cc1cccc(-c2[nH]c(Cc3cccc(C(N)=O)c3)nc2-c2ccc3nccnc3c2)n1`, the Potency entry in assay [1] and in assay [2] was “inactive” in each case.
`Cn1c(=O)cc(N2CCCC(N)C2)n(Cc2cc(F)ccc2C#N)c1=O` (stereo unspecified): the Potency entry in assay [1] and in assay [2] was “inactive” each time.
Regarding `CC1(c2nc3c(C(N)=O)cccc3[nH]2)CCCN1` (stereo unspecified), the Potency entry in assay [1] and in assay [2] was “inactive” each time.
For the molecule `CC(C)(C)NS(=O)(=O)c1cncc(-c2cc(F)c3nc(N)nn3c2)c1`, the Potency entry in assay [1] and in assay [2] was “inactive” in each case.
As to `O=C(O)COCCN1CCN([C@H](c2ccccc2)c2ccc(Cl)cc2)CC1`, the Potency result in assay [1] and in assay [2] was “inactive” throughout.
For the molecule `O=C(Nc1ccccc1-c1cn2c(CN3CCNCC3)csc2n1)c1ccc2ccccc2n1`, the Potency result in assay [1] and in assay [2] was “inactive” each time.
For the molecule `C/C=C/C(O)C1OC(=O)CC1Nc1ccc(C(=O)O)cc1` (stereo unspecified), the Potency entry in assay [1] and in assay [2] was “inactive” in each case.
Consider `CO[C@H]1C[C@@H]2CC[C@@H](C)[C@@](O)(O2)C(=O)C(=O)N2CCCC[C@H]2C(=O)O[C@H]([C@H](C)C[C@@H]2CC[C@H](n3cnnn3)[C@H](OC)C2)CC(=O)[C@H](C)/C=C(\C)[C@@H](O)[C@@H](OC)C(=O)[C@H](C)C[C@H](C)/C=C/C=C/C=C/1C`, for which the Potency entry in assay [1] and in assay [2] was “inactive” throughout.
For `CCC(O)(C(=O)OCc1ccccc1NC(=O)CCC(=O)O)C(C)O` (stereo unspecified), the Potency entry in assay [1] and in assay [2] was “inactive” in each case.
In the case of `C=C1C(=O)O[C@@H]2[C@H]1CCC(C)=C1CCC(=O)O[C@]12C`, the Potency entry in assay [1] and in assay [2] was “inactive” in each case.
Regarding `C[C@@H]1O[C@@H](O[C@H]2[C@H](OC(=O)[C@]34CCC(C)(C)C[C@H]3C3=CCC5[C@@]6(C)CC[C@H](O[C@@H]7O[C@H](C(=O)O)[C@@H](O)[C@H](O)[C@H]7O[C@@H]7O[C@H](CO)[C@H](O)[C@H](O)[C@H]7O)[C@@](C)(C=O)C6CC[C@@]5(C)[C@]3(C)C[C@H]4O)O[C@H](C)[C@H](O[C@@H]3O[C@H](C)[C@H](O)[C@H](O)[C@H]3O)[C@@H]2O)[C@H](O)[C@H](O)[C@H]1O[C@@H]1OC[C@@H](O)[C@H](O[C@@H]2O[C@H](CO)[C@@H](O)[C@H](O)[C@H]2O)[C@H]1O` (stereo partly specified), the activity change, negative = inhibition in assay [1] is 4.39% [at 19.1 µM]. Besides, the outcome in assay [2] was “inactive [at 10.7 µM]”.
For `CC1(C)CCC2(C(=O)OC3OCC(O)C(O)C3O)CCC3(C)C(=CCC4C5(C)CC(O)C(OC6OC(COC7OCC(O)C(O)C7O)C(O)C(O)C6O)C(C)(C)C5CCC43C)C2C1` (stereo unspecified), the Potency entry in assay [1] and in assay [2] was “inactive” throughout.
Consider `C[C@@H]1CC[C@]2(C(=O)OC3OC(CO)C(O)C(O)C3O)CC[C@]3(C)C(=CCC4[C@@]5(C)CC[C@H](O)[C@](C)(C(=O)O)C5CC[C@]43C)C2[C@]1(C)O` (stereo partly specified), for which the Potency entry in assay [1] and in assay [2] was “inactive” throughout.
For the molecule `COc1cccc(C(=O)N2CCN(C(=O)COc3cccc(C)c3)CC2)c1OC`, the Potency result in assay [1] and in assay [2] was “inactive” throughout.
Consider `CC(C)(C(=O)NCC(F)(F)C(F)(F)F)C(=O)NC1C(=O)Nc2ccccc2-c2ccccc21` (stereo unspecified), for which the Potency result in assay [1] and in assay [2] was “inactive” in each case.
In the case of `NC(=O)c1cnc(NCCc2ccc(O)c(Cl)c2)nc1NCc1ccccc1`, the Potency result in assay [1] and in assay [2] was “inactive” each time.
`CC(C)=CCC(O)/C(C)=C/CO[C@@H]1O[C@H](CO)[C@@H](O)[C@H](O)[C@H]1O` (stereo partly specified): the Potency result in assay [1] and in assay [2] was “inactive” each time.
In the case of `CC(C)(C)NC(=O)[C@@H](c1cccnc1)N(C(=O)c1ccco1)c1ccc(C(C)(C)C)cc1`, the Potency entry in assay [1] and in assay [2] was “inactive” throughout.
In the case of `OC[C@@]1(O)CO[C@@H](OC[C@H]2O[C@@H](Oc3c[nH]c4ccccc34)[C@H](O)[C@@H](O)[C@@H]2O)[C@@H]1O`, the Potency entry in assay [1] and in assay [2] was “inactive” each time.
Take `C#CC[C@H](c1nc2cc(Cl)ccc2c(=O)n1Nc1ccccc1)N(CCCN)C(=O)c1cccc(Cl)c1F`: the Potency result in assay [1] and in assay [2] was “inactive” in each case.
Turning to `CNC(=O)c1ccccc1Nc1nc(Nc2ccc3c(c2OC)CCCC(N2CCN(CCO)CC2)C3)ncc1Cl` (stereo unspecified), the Potency entry in assay [1] and in assay [2] was “inactive” in each case.
`CC(C)=CCc1cc(C(O)C2NC(=O)CNC(=O)C(Cc3c[nH]c4ccccc34)NC(=O)C3CCCN3C(=O)CNC(=O)C(C(C)C)NC(=O)CNC2=O)ccc1O` (stereo unspecified) (cyclo(G[X4]GVGPW); configuration not given here): the Potency entry in assay [1] and in assay [2] was “inactive” in each case.
On to `C[C@@H]1O[C@@H](O[C@H]2[C@H](OC(=O)[C@]34CCC(C)(C)C[C@H]3C3=CCC5[C@@]6(C)C[C@H](O)[C@H](O[C@@H]7O[C@H](CO)[C@@H](O[C@H]8OC[C@](O)(CO)[C@H]8O)[C@H](O)[C@H]7O)[C@@](C)(CO)C6[C@H](O)C[C@@]5(C)[C@]3(C)C[C@H]4O)OC[C@H](O)[C@@H]2O)[C@H](O)[C@H](O)[C@H]1O[C@@H]1OC[C@@H](O)[C@H](O[C@@H]2OC[C@](O)(CO)[C@H]2O)[C@H]1O` (stereo partly specified), for which the figures for the activity change, negative = inhibition in assay [1] and in assay [2] were 20.8% [at 19.1 µM] and 33.3% [at 10.7 µM], respectively.
Regarding `CCC1=CC2CN(C1)Cc1c([nH]c3ccccc13)[C@@](C(=O)OC)(c1cc3c(cc1OC)N(C)[C@H]1[C@@](O)(C(=O)OC)[C@H](OC(C)=O)[C@]4(CC)C=CCN5CC[C@]31[C@@H]54)C2` (stereo partly specified), the Potency result in assay [1] and in assay [2] was “inactive” throughout.
In the case of `CC1OC(OC2C(C)OC(OC3C(O)C(CO)OC(O[C@H]4CC[C@@]5(C)C(CC[C@]6(C)C5CC=C5C7[C@@H](C)[C@H](C)CC[C@]7(C(=O)O)CC[C@]56C(=O)O)C4(C)C)C3O)C(O)C2O)C(O)C(O)C1O` (stereo partly specified), the Potency entry in assay [1] and in assay [2] was “inactive” each time.
